TDP1 block: inhibitors of human tyrosyl-DNA phosphodiesterase TDP1; Q9NUW8; recombinant TDP1, AlphaScreen DNA substrate cleavage; Potency, µM (highest dose often 130 µM), hits mostly inhibitors; 350,000 tested, 0.28% active; note: nearly all actives have a fitted effect of over 40% in size
Target sequence (Q9NUW8 whole entry, looked up): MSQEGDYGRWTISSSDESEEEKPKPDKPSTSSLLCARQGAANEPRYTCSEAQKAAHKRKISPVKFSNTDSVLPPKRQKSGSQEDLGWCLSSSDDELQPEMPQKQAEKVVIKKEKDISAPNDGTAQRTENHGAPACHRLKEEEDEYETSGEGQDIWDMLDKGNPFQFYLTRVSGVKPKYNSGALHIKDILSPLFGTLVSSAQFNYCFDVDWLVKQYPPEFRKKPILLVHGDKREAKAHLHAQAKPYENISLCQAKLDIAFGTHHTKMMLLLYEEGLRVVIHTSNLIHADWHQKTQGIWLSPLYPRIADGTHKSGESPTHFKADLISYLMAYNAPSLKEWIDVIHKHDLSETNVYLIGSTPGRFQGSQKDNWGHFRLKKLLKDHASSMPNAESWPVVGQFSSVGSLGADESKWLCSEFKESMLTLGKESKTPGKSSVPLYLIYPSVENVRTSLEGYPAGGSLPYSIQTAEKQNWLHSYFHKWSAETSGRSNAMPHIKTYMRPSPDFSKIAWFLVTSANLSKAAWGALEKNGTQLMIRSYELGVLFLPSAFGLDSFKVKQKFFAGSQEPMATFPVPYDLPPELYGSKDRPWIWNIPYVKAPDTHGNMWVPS
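Recombinant human Tdp1 (E. coli-expressed, 1 nM final) preincubated with compounds 15 min at room temperature, then 5'-biotin/3'-phosphotyrosine-FITC DNA substrate (15 nM final) added for 5 min. AlphaScreen beads (10 ug/ml final) added 10 min; cleavage lowers signal.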
RECQ1 inh: RECQ1 (human) helicase inhibition | 240,000 tested, 0.54% active | P46063 | RECQ1 DNA unwinding, red fluorescence kinetic read | AID 2549 | Potency, µM (titrated, usually from 57.3 µM), usual class: inhibitors; note: nearly all actives have a fitted effect of over 30% in size
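RECQ1T1 50 nM; forked duplex (20 bp + 30-nt ss tails) 200 nM, ATP 2 mM final; pH 8.0, 2 mM MgCl2, 2.5 ug/ml poly(dI-dC); 15 min compound preincubation; discontinuous kinetic read over 2 h at RT.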
LMNA splice mod: changes lamin A minigene splicing in HeLa cells. AID 1487. HeLa LMNA splicing GFP/RFP minigene ratio, 48 h. Potency, µM (titrated, usually from 46.1 µM), hits mostly inhibitors. 200,000 tested, 0.01% active; active = well fitted inhibition curve with a large enough effect in the signal ratio, with a control signal flat, not every such curve was filed as active; inconclusive = small, poorly fitted or top-dose-only effect, or effect the other way, or a change in a side signal; the % refers to the signal ratio
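Read-out is the ratio of GFP to DsRed2 object intensity, acquired by 488 nm laser-scanning cytometry on HeLa lamin A-EGFP minigene reporter cells. Compound incubation 48 hrs at 37 °C in Opti-MEM with 2% FBS; DMSO 0.5% final.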
BLM inh: Bloom syndrome helicase (human) inhibition; P54132; recombinant BLM DNA unwinding, fluorescence dequenching; Potency, µM (highest dose often 56.1 µM), most hits filed as inhibitors; 350,000 tested, 0.2% active; note: nearly all actives have a fitted effect of over 35% in size
APE1 inh: blocks human APE1 abasic DNA cleavage | P27695 | recombinant APE1, TAMRA/BHQ-2 abasic DNA cleavage fluorescence | Potency, µM (titrated, usually from 65.8 µM), actives largely listed as inhibitors | 350,000 tested, 0.35% active | AID 2517; note: nearly all actives have a fitted effect of over 55% in size
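Endonuclease cleavage of a quenched abasic-site DNA duplex (50 nM) by APE1 (0.75 nM) was tracked by TAMRA dequenching. Compounds were preincubated with enzyme 15 min at room temperature; data normalized to buffer-only and DMSO wells plus NSC13755 control.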
GCN5L2 inh: GCN5L2 (KAT2A) acetyltransferase inhibition. Q92830. GCN5L2 HAT assay, ThioGlo1 CoA-SH fluorescence. Potency, µM (titrated, usually from 58.9 µM), hits mostly inhibitors. 390,000 tested, 0.21% active
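Compounds, pin-transferred from DMSO stocks, meet 20nM GCN5L2 for 15 min before the reaction begins with H3(1-25) peptide (75uM) and acetyl-CoA (70uM). Thiol-reactive ThioGlo1 reports CoA release over 20 min at room temperature.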
Large screens that a line does not name were inactive; ! = a repeat was not active. Only some compounds are listed: those with a hit (about 0.9% of all), similar ones and a draw of the others. Unless noted, calls come from the whole dose curve; as a rule, active = well fitted curve in the direction sought with a large enough effect; inconclusive = small, poorly fitted or top-dose-only effect, or another doubt; inactive = no such curve, though single readings can be large; an effect the other way counts as inactive or inconclusive.

COC(=O)\C(C(C)=O)=C(/C=C/C=C/C=C/N(C)C)N(C)C	TDP1 block 3.2µM, RECQ1 inh 25µM, APE1 inh 7.9µM
Cc1ccc(C(=O)NNC(=O)c2ccccc2)cc1S(=O)(=O)N1CCCCC1	none (no result: RECQ1 inh, LMNA splice mod, BLM inh)
N#Cc1ccc(Nc2nn3c(=O)c4ccccc4nc3s2)cc1	none (no result: TDP1 block, RECQ1 inh, LMNA splice mod, BLM inh, GCN5L2 inh)
CCCC[C@H](NC(C)=O)C(=O)N[C@H]1CC(=O)NCCCC[C@@H](C(N)=O)NC(=O)[C@H](Cc2c[nH]c3ccccc23)NC(=O)[C@H](CCCN=C(N)N)NC(=O)[C@@H](Cc2ccccc2)NC(=O)[C@H](Cc2cnc[nH]2)NC1=O	none (no result: LMNA splice mod)
CC(C)c1nc(CN(C)C(=O)N[C@H](C(=O)N[C@@H](Cc2ccccc2)C[C@H](O)[C@H](Cc2ccccc2)NC(=O)OCc2cncs2)C(C)C)cs1	GCN5L2 inh 28.2µM! (no result: LMNA splice mod)
Cc1ccc(NC(=O)CN2C(=O)N/C(=C/c3cc(C)n(-c4cccc(C(=O)O)c4)c3C)C2=O)cc1	RECQ1 inh inconclusive, APE1 inh 11µM, GCN5L2 inh inconclusive (no result: TDP1 block, LMNA splice mod)
O=S1(=O)C2CC3OC2(CC3c2ccc(F)cc2)CN1Cc1ccc(Cl)cc1 (configuration not stated)	none (no result: LMNA splice mod, GCN5L2 inh)
Cc1ccc2nc3c(cc(S(=O)(=O)c4ccccc4)c(=N)n3Cc3ccco3)c(=O)n2c1	none (no result: LMNA splice mod)
COc1cccc(NC(=O)c2sc3nc(C)c(C(=O)Nc4ccc(C)cc4C)c(-c4cccs4)c3c2N)c1	GCN5L2 inh 18µM (no result: RECQ1 inh, LMNA splice mod, APE1 inh)
NCC(=O)N[C@@H](CCCN=C(N)N)C(=O)NCC(=O)N[C@@H](CC(=O)O)C(=O)N[C@@H](CO)C(=O)O	none (no result: LMNA splice mod)
O=C(NNC(=O)c1cc2cc(Br)ccc2oc1=O)c1ccc(O)cc1O	TDP1 block 25.1µM, BLM inh inconclusive, APE1 inh inconclusive (no result: LMNA splice mod)
O=C(c1ccccc1)c1ccc2nc(-c3ccco3)c(-c3ccco3)nc2c1	RECQ1 inh inconclusive, LMNA splice mod inconclusive, BLM inh 14µM, APE1 inh inconclusive, GCN5L2 inh inconclusive
COc1ccc(C2c3c(nc(C)[nH]c3=O)Oc3ccc4ccccc4c32)cc1OC (configuration not stated)	none (no result: RECQ1 inh, LMNA splice mod, BLM inh, APE1 inh, GCN5L2 inh)
CCOC(=O)CSc1n[nH]c(=S)s1	GCN5L2 inh 25.1µM (no result: LMNA splice mod)
CC[C@H](C)[C@H](NC(=O)[C@H](Cc1ccc(O)cc1)NC(=O)[C@H](CCCNC(=N)N)NC(=O)[C@H](CCCNC(=N)N)NC(=O)[C@H](CC(C)C)NC(=O)[C@H](CC(=O)O)NC(=O)[C@H](C)NC(=O)[C@H](C)NC(=O)[C@H](Cc1ccc(O)cc1)NC(=O)[C@H](CCC(N)=O)NC(=O)[C@H](C)NC(=O)[C@H](CCSC)NC(=O)[C@H](CCC(N)=O)NC(=O)[C@H](CCC(=O)O)NC(=O)[C@@H]1CCCN1C(=O)[C@@H](NC(=O)[C@H](C)NC(=O)[C@H](CC(N)=O)NC(=O)[C@H](CC(=O)O)NC(=O)CNC(=O)[C@@H]1CCCN1C(=O)[C@H](Cc1ccc(O)cc1)NC(=O)[C@@H](NC(=O)[C@@H]1CCCN1C(=O)[C@H](CCC(=O)O)NC(=O)[C@H](CC(C)C)NC(=O)[C@@H]1CCCN1C(=O)[C@H](C)N)C(C)C)[C@@H](C)O)C(=O)N[C@@H](CC(N)=O)C(=O)N[C@@H](CCSC)C(=O)N[C@@H](CC(C)C)C(=O)N[C@H](C(=O)N[C@@H](CCCNC(=N)N)C(=O)N1CCC[C@H]1C(=O)N[C@@H](CCCNC(=N)N)C(=O)N[C@@H](Cc1ccc(O)cc1)C(N)=O)[C@@H](C)O	none (no result: TDP1 block, RECQ1 inh, LMNA splice mod, BLM inh, APE1 inh)
CCC1=C[C@@H]2CN(C1)Cc1c([nH]c3ccccc13)[C@@](C(=O)OC)(c1cc3c(cc1OC)N(C)[C@H]1[C@@](O)(C(=O)OC)[C@H](OC(C)=O)[C@]4(CC)C=CCN5CC[C@]31[C@@H]54)C2	none (no result: LMNA splice mod)
NC(=O)C1CCN(c2nc(-c3ccc(C(F)(F)F)cc3)cs2)CC1	none (no result: TDP1 block, RECQ1 inh, LMNA splice mod, BLM inh, GCN5L2 inh)
O=C1/C(=C/c2ccc(O)c(O)c2)SC(=S)N1Nc1ccccc1	RECQ1 inh 14.1µM, BLM inh inconclusive (no result: LMNA splice mod)
CN(C)/C=N/c1c(C#N)cnn1-c1ccc(F)c(Cl)c1	none (no result: LMNA splice mod)
